The other results are listed elsewhere or left out. Active and inactive are the calls of the source.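 Rule for the calls: active = average inhibition across triplicates above the hit cutoff set in the primary screen (cut at about 32% in these data); inactive = the rest.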

For this assay, the target named is Female germline-specific tumor suppressor gld-1 (Caenorhabditis elegans) (UniProt Q17339). The assay is described as follows: GLD-1/TGE RNA binding inhibitors, retest, confirmation, biochemical, fluorescence polarization, triplicate (AID 2459).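 Note: 0% = GLD-1 with RNA probe and DMSO and 100% = wells lacking GLD-1.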 The settings on record: GLD-1/FL-TGE RNA fluorescence polarization, at 5.96 µM, active compounds read high. Background: In fluorescence polarisation assays a small probe gives low polarisation when free and higher when bound to something large.
Chain of Female germline-specific tumor suppressor gld-1 (Caenorhabditis elegans) (Q17339 whole entry, looked up): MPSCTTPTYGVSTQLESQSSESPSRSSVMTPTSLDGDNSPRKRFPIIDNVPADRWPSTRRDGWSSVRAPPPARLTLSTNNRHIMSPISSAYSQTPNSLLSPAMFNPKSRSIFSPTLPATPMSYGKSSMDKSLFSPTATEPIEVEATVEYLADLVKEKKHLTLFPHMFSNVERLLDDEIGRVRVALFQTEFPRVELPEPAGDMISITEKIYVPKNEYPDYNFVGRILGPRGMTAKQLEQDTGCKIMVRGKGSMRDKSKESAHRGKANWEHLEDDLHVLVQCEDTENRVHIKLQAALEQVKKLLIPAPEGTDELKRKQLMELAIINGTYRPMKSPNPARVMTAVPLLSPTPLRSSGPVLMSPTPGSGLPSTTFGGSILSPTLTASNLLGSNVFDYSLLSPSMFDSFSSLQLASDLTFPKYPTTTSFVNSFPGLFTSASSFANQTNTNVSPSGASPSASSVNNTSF
What is called inhibition is the relative decrease from the control value, in per cent. In the case of `Cc1ccccc1Nc1nc(N)nc(CSc2nnc3ccccn23)n1`, the inhibition is -3.26% (inactive).
To `CC(NC(=O)CSc1nc2c(cc1C#N)CN(C)CC2)c1ccccc1` (stereo not given) belongs -6.45% (inactive); to `Cc1ccc(C)c(S(=O)(=O)N2CCN(C(=O)Nc3ccccc3)CC2)c1`, 2.41% (inactive); to `CNC(=S)NNC(=O)c1oc2nc(-c3ccccc3)cc(-c3ccco3)c2c1N`, -4.28% (inactive).
In the case of `Cc1cc2ccccc2n1CCC(=O)O`, the inhibition was 10.1% (inactive).
To `CN(C)c1ccc(Nc2c3c4c(cccc4n(C)c2=O)C(=O)c2ccccc2-3)cc1` belongs 63.3% (active); to `COC(=O)c1cc(CNC(=O)CC(C)c2ccccc2)ccc1OC` (stereo not given), -6.47% (inactive); to `Cc1ccc(/C=N/NC(=O)COc2ccccc2-c2ccccc2)cc1`, -5.49% (inactive).
To `COC(=O)c1sc(NC(=S)NC(=O)c2ccc(C)cc2)nc1C` belongs -1.92% (inactive); to `N#CC1=C(N)C(C#N)(C#N)[C@H](c2ccsc2)[C@H]2COCC=C12`, 7.34% (inactive).
To `CCOc1cc(C2C(C(=O)OC)=CN(C3CCCC3)C=C2C(=O)OC)cc(Br)c1O` belongs 31.8% (active).
As for `N#C/C(=C(\O)C(F)(F)F)c1nnc2n1CCCCC2`, the inhibition was -8.93% (inactive).
To `COC(=O)CCCC1=CC2=CC(=O)C(C)(OC(=O)c3cccs3)C(=O)C2=CN1c1cccc(C#N)c1` (stereo not given) belongs 8.48% (inactive).
To `O=c1[nH]cccc1-c1nc2ccccc2n1Cc1ccc(Cl)cc1` belongs -6.98% (inactive).
To `CCOc1ccc2nc(N3CCCN(C(=O)Nc4ccccc4C)CC3)c(C#N)cc2c1` belongs 52.2% (active).

(Values after PubChem BioAssay AID2459 (The Scripps Research Institute Molecular Screening Center, 2010).)
